Test results: PubChem BioAssay (NCATS)
Results filed as inconclusive are left out. A number with no mark means an inactive call. The source made the active and inactive calls. Calls come from the whole dose curve; as a rule, active = well fitted cell-killing curve with a large enough effect; inconclusive = small, poorly fitted or top-dose-only effect, or effect the other way; inactive = flat fitted curve, though single readings scatter. Where a SMILES comes first, the peptide text is derived from it. [ ]: non-standard residue; d: D form. ξ: configuration not given here. ξLac(3-iPr) = CC(C)CC(O)C(=O)O; NMeV = CN[CH](C(=O)O)C(C)C; NMeA = CN[CH](C)C(=O)O; βAla = NCCC(=O)O

What follows are compounds tested on HeLa (assay: Primary qHTS to identify gynecologic anti-cancer compounds using libraries of approved drugs and bioactive compounds (AID 1345084; note: nearly all actives have a fitted effect of over 55% in size)). Conditions: Gynecologic cancer cell panel viability, ATPlite luminescence, 48 h; series mostly up to 57.5 µM; activity change, negative = cytotoxicity: at the top concentration.
Text: National Center for Advancing Translational Sciences [NCATS] Assay Overview: Chemotherapeutic drug responses vary from cancer to cancer and from patient to patient. These variations could be caused by a number of factors including patient genomic background, tumor mutations, tumor heterogeneity, and aspects of drug treatment. Chemotherapeutic drug resistance is also a common issue and can lead to ineffective treatment and patient death. Here we have profiled the cell killing effects of thousands of compounds to characterize the responses in three gynecological cancers, identify cancer-selective compounds, and understand the diversity of responses to these compounds from pan-cancer suppressors to single cell line selective compounds. In this assay, we screened a 7,914 compound drug library that included approved drug and bioactive compounds in six ovarian, three cervical, and […] placental cancer cell lines using the ATPlite assay for cell viability. […] The cervical cancer cell lines included HeLa, Ca Ski, and C-33 A. The placental cancer cell lines included JEG-3. HEK 293T cells were used as the control cell line to determine the selectivity index. ATPlite is a luminescence based assay reliant on the conversion of a luciferase substrate to light in the presence of ATP. As a cytotoxic compound will suppress growth and decrease the number of cells, the concentration of ATP will decrease, and less light signal will be detected in the well.
Assay Protocol Summary: 1,000 cells in 4 uL of media were dispensed into white, solid bottom 1536-well plates using a Multidrop Combi (Thermo Scientific). The Assay plates were incubated for 16 hours at 37 C with 5% CO2 in assay plates, followed by the addition of 23 nL of DMSO or drug dissolved in DMSO. Each compound was assayed in five concentrations (0.092, 0.46, 2.3, 11.5, and 57.5 uM), using the automated Wako 1536 Pin Tool workstation and incubated at 37 C with 5% CO2 48 hours. 4 uL of ATPlite, the ATP monitoring reagent, was then added to the each well of the assay plates using the Multidrop Combi reagent dispenser followed by incubation for 15 minutes at room temperature. The resulting luminescence was measured using the ViewLux plate reader.
% is set by controls: 0 for no effect and ±100 for the full control effect; potency is the fitted concentration of half-maximal effect.

SMILES	activity change, negative = cytotoxicity	Potency
COc1cc(N2CCN(C)CC2)ccc1N	-1.75%	–
O=C(N[C@H]1CN2CCC1CC2)c1cc2cccc(Cl)c2s1	4.61%	–
Cc1c(Cl)c(OCC(=O)N2CCN(C)CC2)nc2sc(C(=O)NC3CC3)c(N)c12	0.14%	–
C[C@]12CC[C@@H](O[C@@H]3O[C@H](CO)[C@@H](O)[C@H](O)[C@H]3O)C[C@@]1(O)CCC1C2CC[C@]2(C)[C@@H](C3=CC(=O)OC3)CC[C@]12O (stereo not given in full)	–	398 nM (active)
COC1CC(O[C@H]2CC[C@]3(C=O)C4CC[C@]5(C)[C@@H](C6=CC(=O)OC6)CC[C@]5(O)[C@@H]4CC[C@@H]3C2)OC(C)C1O[C@@H]1O[C@H](CO)[C@@H](O[C@@H]2O[C@H](CO)[C@@H](O)[C@H](O)[C@H]2O)[C@H](O)[C@H]1O (stereo not given in full)	–	398 nM (active)
CN(C)c1cc2c(cc1Sc1nc3c(N)nccc3n1CCNCC(C)(C)C)OCO2	-29.9%	–
CC(=O)O[C@H]1CC[C@@]2(CI)C(=CC[C@@H]3[C@@H]2CC[C@]2(C)C(=O)CC[C@@H]32)C1	0.309%	–
CCCCCn1cc(C(=O)Oc2cccc3cccnc23)c2ccccc21	-1.44%	–
CCc1nn(C)c(C(=O)NCc2ccc(Oc3ccc(C)cc3)cc2)c1Cl	-18.6%	–
O=C(OC[C@H]1O[C@@H](Oc2ccc(O)cc2CO)[C@H](O)[C@@H](O)[C@@H]1O)c1ccccc1	8.65% [at 25.3 µM]	–
CC(=O)O[C@H]1CC[C@H]2[C@@H]3CC[C@H]4CC(=O)C=C(C)[C@]4(C)[C@H]3CC[C@]12C	7.42%	–
CC/C=C/C=C/C1(C)OC(OC)=C(C(=O)C2C(C)C(=O)c3cc(OC)c(O)c(O)c3C2(C)O)C1=O (stereo not given)	1.67% [at 25.3 µM]	–
CC(=O)OC[C@]12C[C@H](O)C(C)=C[C@H]1O[C@@H]1[C@H](O)[C@@H](OC(C)=O)[C@@]2(C)[C@]12CO2	–	178 nM (active)
CN1CCc2cc3c(cc2[C@H]1[C@@H]1OC(=O)c2c1ccc1c2OCO1)OCO3	1.03%	–
CCC1C2CC3C4N(C)c5ccccc5C45CC(C2C5O)N3C1O (stereo not given)	5.17% [at 38.5 µM]	–
O=C1CN=C(c2ccccc2Cl)c2cc(Br)ccc2N1	-19.5%	–
CN1CN(c2ccccc2)C2(CCN(CCCC(=O)c3ccc(F)cc3)CC2)C1=O	-1.2%	–
NCCCCCNC1(c2ccccc2)CCCCC1	0.838%	–
COc1cc(O)c2c(c1)/C=C/C[C@@H](O)[C@@H](O)C(=O)CCC[C@H](C)OC2=O	2.29% [at 38.5 µM]	–
CC1=CC2OC3[C@H](O)C[C@@](C)([C@]34CO4)[C@@]2(CO)[C@H](O)C1=O (stereo not given in full)	–	25100 nM (active)

SMILES	activity change, negative = cytotoxicity	Potency
COc1cccc(NCC(F)Cn2c3ccc(Br)cc3c3cc(Br)ccc32)c1 (stereo not given)	-17.8%	–
C=C(CO)[C@@]12O[C@@H]1[C@@]1(C)C(=CC2=O)CC[C@@H](O)[C@@H]1C	-9.22%	–
CC(=O)N1N=C(c2ccc(N)cc2)c2cc3c(cc2C[C@H]1C)OCO3	0.385%	–
CC(=O)OC[C@]12C[C@H](OC(=O)CC(C)C)C(C)=C[C@H]1O[C@@H]1[C@H](O)C[C@@]2(C)[C@]12CO2	–	3980 nM (active)
C[C@@H]1O[C@@H](O[C@H]2CC[C@@]3(C)C(CC[C@@H]4C3CC[C@]3(C)[C@@H](C5=CC(=O)OC5)CC[C@]43O)C2)[C@H](O[C@@H]2O[C@H](CO)[C@@H](O)[C@H](O)[C@H]2O)[C@H](O)[C@H]1O (stereo not given in full)	–	1260 nM (active)
Cc1[nH]c2ccc(Cl)cc2c1CCN(C)C	9.08%	–
CN1C(=O)[C@]23CC4C(C)(C)[C@@]5(C[C@@]41CN2CC[C@@]3(C)O)C(=O)Nc1c5ccc2c1OC=CC(C)(C)O2 (stereo not given in full)	-17.9% [at 25.3 µM]	–
C[C@@H](CN1CCC(n2c(=O)[nH]c3cc(Br)ccc32)CC1)NC(=O)[C@@H]1C[C@H]1c1ccccc1	5.73%	–
COC1C=CC23c4cc5c(cc4COC2(O)CN(C)C3C1)OCO5 (stereo not given)	4.08% [at 38.5 µM]	–
CCC(C)C1NC(=O)C2CCCN2C(=O)C(CC(C)C)OC(=O)CCNC(=O)C(C)N(C)C(=O)C(C(C)C)N(C)C1=O (stereo not given) (cyclo([ξLac(3-iPr)]PI[NMeV][NMeA][βAla]); configuration not given here)	-15.4% [at 25.3 µM]	–
CN1CCN(c2nc3ccccc3nc2Cl)CC1	10.2%	–
CCC1(O)CCC2C3CCC4=CC(=O)CCC4C3CCC21CC (stereo not given)	6.17%	–
C[C@H]1O[C@@H](n2cnc3c(N)ncnc32)C[C@@H]1O	1.86%	–
C=C1CC[C@H]2[C@@H](/C=C(\C)C(=O)[C@@]3(OC(C)=O)C[C@H](C)[C@H](OC(=O)c4ccccc4)[C@@H]3[C@H]1OC(C)=O)C2(C)C	2.79% [at 25.3 µM]	–
C=C1C2(C)CC3C(C)(O)C4=CC(=O)OC(C)(C)C4=CCC3(C)C13C(=O)OC(C)C3(O)C2=O (stereo not given)	-1.37% [at 25.3 µM]	–
CC1=CC(=O)[C@@H](O)[C@]2(C)C3[C@@H](O)[C@@H]4OC(=O)[C@@H]([C@H]4C)[C@]3(C)C(=O)[C@H](O)[C@@H]12 (stereo not given in full)	-19.3% [at 38.5 µM]	–
CC1(C)C(=O)N(c2ccc(C#N)c(C(F)(F)F)c2)C(=O)N1CCCCO	-2.97%	–
CN1C(=O)N(c2ccc(C#N)c(C(F)(F)F)c2)C(=O)[C@@]1(CO)c1ccccc1	4.98%	–
C=C(C)[C@@H]1[C@H]2OC(=O)[C@H]1[C@]1(O)C[C@H]3O[C@]34C(=O)O[C@H]2[C@]14C	9.32%	–
C[C@@H]1O[C@@H](O[C@H]2CC[C@@]3(C)C(CC[C@@H]4C3CC[C@]3(C)[C@@H](C5=CC(=O)OC5)CC[C@]43O)C2)[C@H](O)[C@H](O)[C@H]1O (stereo not given in full)	–	2000 nM (active)
